High-throughput results (PubChem BioAssay)
Mtb hypoxia rep: PubChem AID 1159583. M. tuberculosis hypoxia-regulated fluorescent reporter, fluorescence. fluorescence inhibition, % (test concentration not listed). hit rate 0.1% among 300,000; in the data active = fluorescence inhibition mostly above about 23%, no sharp cut-off; inactive = mostly below about 17%
Sa RN4220 lethal: growth inhibition of S. aureus RN4220, primary screen, OD600; hit rate 0.33% among 330,000; AID 1259311, 2017; inhibition, % (test concentration not listed); 16 h; in the data active = inhibition above about 85%
MazF activator: activators of E. coli MazEF toxin-antitoxin RNase, primary screen, biochemical, fluorescence, uHTS. Endoribonuclease toxin MazF (Escherichia coli (strain K12)), P0AE70. FAM/BHQ RNA-DNA oligo cleavage fluorescence, 5 h. activation, % at 20 µM. hit rate 0.32% among 350,000; in the data active = activation above about 50%
PfHsp40 yeast: rescue of yeast from PfHsp40 toxicity, primary screen, S. cerevisiae, ATP luminescence | growth rescue, % at 12.5 µM | hit rate 0.68% among 340,000 | S. cerevisiae expressing PfHsp40, growth rescue; in the data active = growth rescue above about 28%, passing the limit was not always enough;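 note: yeast W303a lacking pdr1 and pdr3 grown in galactose medium; growth measured after three days at 30 °C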
Sa ugtP lethal: growth inhibition of ugtP-null S. aureus, primary screen, RN4220 ugtP deletion, OD600 | 16 h | growth inhibition, % (concentration not given with the values) | hit rate 0.54% among 330,000 | AID 1259309, 2017; in the data active = growth inhibition above about 68%
TcdB GH inh: TcdB glycohydrolase inhibitors, primary screen, biochemical, single point, plate reader. Toxin B (Clostridioides difficile), P18177. TcdB glycohydrolase enzymatic assay. inhibition, % at 9.99 µM. hit rate 0.24% among 350,000. AID 652162, 2013; in the data active = inhibition above about 10%
A number is an active result; . = inactive; / = not tested or not shown; + = active, no number. Compounds with a hit are over-represented: about 1.3% of the library has one in this group of screens.

SMILES	Mtb hypoxia rep	Sa RN4220 lethal	MazF activator	PfHsp40 yeast	Sa ugtP lethal	TcdB GH inh
COc1ccccc1NC(=O)CSc1ccc(-c2ccccn2)nn1	.	.	.	.	.	.
Cc1cc2oc(=O)cc(-c3cc4ccccc4o3)c2cc1O	.	.	.	.	.	.
CC(C)(C)c1cc[n+](/C(C(=S)Nc2ccccc2F)=C(/[O-])c2ccc3c(c2)OCCO3)cc1	.	.	.	.	.	.
CC(C)(O)c1ccc2c(c1)CCC1C(C)(C(=O)O)CCCC21C (configuration not stated)	/	.	.	.	.	.
Oc1c(Cl)cc(Cl)cc1C=Nc1ccc(N2CCOCC2)cc1	.	.	.	.	.	.
CNC(=O)c1c(NC(=O)CS(=O)(=O)c2ccccc2)sc(C)c1C	.	.	.	51	.	.
CCOC(=O)c1ccc(NC(=O)CC2Sc3ncnn3C2=O)cc1 (configuration not stated)	.	.	.	42	.	/
COc1ccc(NC(=O)CSc2ccc(-c3ccccn3)nn2)cc1OC	.	.	.	215	.	.
COC(=O)C1=NNC2(c3ccc(Cl)cc3)C(=O)N(c3ccccc3)C(=O)C12 (configuration not stated)	.	.	.	.	.	.
O=C(NC(=S)Nc1ccc(CN2CCCCC2)cc1)c1ccco1	.	.	.	128	.	.
O=C(CSc1ccccn1)Nc1ccc(NC(=O)CSc2ccccn2)cc1	.	.	.	.	.	.
O=C(NCC1CCCO1)c1sc(=S)n2c1[nH]c(=O)c1ccc(C(=O)N3CCCCC3)cc12 (configuration not stated)	35	.	.	.	.	/
[O-][n+]1c(/C=C/c2ccccc2)ccc2ccccc21	.	.	.	.	.	.
C=CCC1(O)C(=O)Nc2ccccc21 (configuration not stated)	.	.	.	55	.	/
COc1cc(-c2ccc3oc(-c4ccsc4)cc(=O)c3c2)cc(OC)c1OC	.	.	.	.	.	.
Cc1ccc(NC(=O)CC2S/C(=N/N=C3CCCc4ccccc43)NC2=O)cc1 (configuration not stated)	.	.	/	/	.	/
CCC(=O)Nc1cc2c(C)cc(=O)oc2cc1C	/	.	.	36	.	/
O=C1C=C(c2cccc(Cl)c2O)CC(c2ccc(F)cc2)C1 (configuration not stated)	.	.	/	/	.	/
CN(C)C1C(=O)C(C(N)=O)=C(O)[C@@]2(O)C(=O)C3=C(O)c4c(O)ccc(Cl)c4C(O)C3CC12 (some centres not stated)	/	100	/	/	99	/
COc1ccc(-c2sc3ccc(OC)cc3c2C#Cc2cncn2C)cc1	/	.	.	.	.	.
CN(C)CCNC(=O)c1cc2c(s1)-c1ccc(Cl)cc1SC2	/	/	.	.	/	12
Nc1c(C(=O)C2CC2)sc2nc(-c3cccs3)cc(C(F)(F)F)c12	/	.	+	.	.	/
CN1CCN(C2CCN(c3ccc(Nc4nnc(Cl)c(Nc5ccccc5S(C)(=O)=O)n4)c(OC(CF)CF)c3)CC2)CC1	.	.	.	329.3	.	.
Cc1ccc(C(C)(C)C)cc1S(=O)(=O)Nc1ncnc2sccc12	.	.	.	251	.	.
COc1ccc(NC(=O)N(C)C[C@@H]2OCCCC[C@H](C)Oc3ccc(NS(=O)(=O)c4ccccc4)cc3C(=O)N([C@H](C)CO)C[C@H]2C)cc1	/	/	/	/	/	.
SMILES	Mtb hypoxia rep	Sa RN4220 lethal	MazF activator	PfHsp40 yeast	Sa ugtP lethal	TcdB GH inh
COc1ccc(C(=O)NN=C/C(C)=C/c2ccccc2)cc1OC	.	.	/	/	.	/
CN(C)C1C(=O)C(C(N)=O)=C(O)C2(O)C(=O)C3=C(O)c4c(O)cccc4C(C)(O)C3C(O)C12 (configuration not stated)	/	100	.	.	100	.
CCCN1C[C@H](C)[C@@H](OC)CN(C)C(=O)c2ccc(NC(=O)c3ccccc3F)cc2OC[C@@H]1C	/	/	/	/	/	.
[O-]C(=C(C(=S)Nc1cccc2ccccc12)[n+]1ccccc1)c1ccc2c(c1)OCCO2	.	.	.	35	.	/
COc1ccccc1S(=O)(=O)N[C@H]1CC[C@H](CCNC(=O)C2CCOCC2)O[C@@H]1CO	/	/	/	/	/	.
O=c1oc(/C=C/c2ccccc2)nc2sc3c(c12)CCC3	/	.	324	.	.	/
C[C@@H]1CCCCO[C@H](CN(C)S(=O)(=O)c2cccs2)[C@H](C)CN([C@@H](C)CO)C(=O)c2cc(NS(C)(=O)=O)ccc2O1	/	/	/	/	/	.
COc1cc(OC)c(-c2c3cc(O)c(=O)cc-3oc3cc(O)c(O)cc23)cc1OC	/	.	.	228	.	.
Cc1cccc2c3nc4ccccc4nc3n(C)c12	.	.	165	.	.	.
O=S1(=O)C=C(Sc2nnc(-c3ccccc3)o2)c2ccccc21	/	93	.	.	91	/
Cc1cc(C(C)(C)C)cc(C)c1Cn1c2[n+](c3ccc(C(F)(F)F)cc31)CCCCC2	/	101	.	.	100	.
CC(SCc1ccccc1)C(=O)Nc1ccc(F)cc1 (configuration not stated)	.	.	.	.	.	.
CC(=O)Oc1oc(-c2ccccc2)nc1C=Nc1ccc(N(C)C)cc1	.	.	.	.	.	.
S=C(NCc1ccco1)Nc1ccc(Cl)cc1	.	.	.	.	.	.
CCn1c(SCC(=O)NC(=O)NCc2ccco2)nc2sc(C)c(C)c2c1=O	38	.	.	.	.	/
O=C1c2c(O)ccc(O)c2C(=O)c2c(NCCNCCO)ccc(NCCNCCO)c21	.	.	.	.	.	17
CCC(=O)NC(=S)Nc1ccc(NC(=O)c2ccco2)cc1	/	.	.	.	.	.
Cc1cc(C(C)(C)C)cc(CN2CCN(S(=O)(=O)c3cccs3)CC2)c1O	/	/	.	/	/	11
COc1ccc(C(N)=NOC(=O)c2ccco2)cc1OC	.	.	/	/	.	/
Cc1ccc(NC(=O)c2ccccc2)cc1	.	.	.	.	.	/
Cc1occc1C(=O)NC(C)C12CC3CC(CC(C3)C1)C2 (configuration not stated)	.	.	.	105	.	.
Fc1ccc2nc3[nH]c4ccccc4c3nc2c1	.	.	.	47	.	/
CCn1c(SCC(=O)c2cc(C)ccc2C)nc2cc(S(=O)(=O)N3CCOCC3)ccc21	.	.	.	.	.	.
CCOC(=O)c1cccc2c1-c1ccccc1/C2=N/O	/	/	.	233	/	/
COc1ccc(NC(=O)CON=CC(=O)Nc2ccc(C)cc2)c(OC)c1	26	.	.	.	.	.
CCN1C(=O)C2C(c3ccc(-c4ccccc4)c(OC)c3)N[C@@](Cc3ccccc3)(C(=O)OC)C2C1=O (some centres not stated)	.	.	/	/	.	/
O=C(CCN1CCCCC1)N[C@H]1CC[C@@H](CCNS(=O)(=O)c2ccc(Cl)cc2)O[C@H]1CO	/	/	/	/	/	.
O=C(Nn1c(SCc2ccc(F)cc2)nc2ccsc2c1=O)c1ccccc1	.	83	.	.	.	/
